Test results: PubChem BioAssay (NCATS)
Inconclusive results are not listed. Calls of active or inactive are those of the source. Unless noted, calls follow the shape of the dose curve; as a rule, active = well fitted curve in either direction with a large enough effect (not every such curve was filed as active); inconclusive = small, poorly fitted or top-dose-only effect, or another doubt; inactive = flat fitted curve, though single readings scatter.

Assays:
[1] = AP1 Signaling Pathway (AID 357); also: % is scaled to controls: 0 for no effect and ±100 for the full control effect
Summary of the method: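 ME-180 cells with beta-lactamase reporter under AP-1 response element, stimulated with EC50 EGF; compounds tested in titration series, 5 h at 37 °C. CCF4 substrate added 2.5 h at room temperature; 460/530 nm emission ratio gave %activity and AC50.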

[2] = NFAT Signaling Pathway (AID 444); details: Jurkat NFAT-bla M1, carbachol, beta-lactamase ratio, 5 h;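 also: carbachol stimulus at about its EC50 of 1 µM final; % is scaled to controls: 0 for no effect and ±100 for the full control effect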
Summary of the method: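 Read-out: CCF4 FRET ratio (460 nm/530 nm) after 1 h RT dye loading, used for %activity and AC50 from titration series. Cells: Jurkat NFAT-β-lactamase/M1 line, treated with compound plus 1 uM carbachol for 5 h, 37 °C.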

[3] = Stat Signaling Pathway (AID 446);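 also: ME-180 cervical cancer cells given 40 pM IL-6 alongside compound; SIE-controlled beta-lactamase reporter measured as 460/530 nm FRET emission ratio; % is scaled to controls: 0 for no effect and ±100 for the full control effect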
Summary of the method: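 FRET read-out (405 nm excitation, 460/530 nm emission) of a beta-lactamase reporter under a STAT-inducible element in ME-180 cervical carcinoma cells. Cells with compound receive 40 pM IL-6 for 5 h. Values are normalised to AC90 stimulation and AC90 JAK-inhibitor controls.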

[4] = biological target: Glucocorticoid receptor (Homo sapiens) (UniProt P04150); assay: GR-GFP Redistribution (AID 450;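 active = compounds whose dose series gives a full or clear partial fitted curve of increased nuclear translocation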; also: potency is read from the fitted curve at half-maximal effect); details: U2OS GR-GFP nuclear translocation, laser cytometry, 2 h
Sequence of Glucocorticoid receptor (Homo sapiens) (P04150 whole entry, looked up, the tested form may be a part): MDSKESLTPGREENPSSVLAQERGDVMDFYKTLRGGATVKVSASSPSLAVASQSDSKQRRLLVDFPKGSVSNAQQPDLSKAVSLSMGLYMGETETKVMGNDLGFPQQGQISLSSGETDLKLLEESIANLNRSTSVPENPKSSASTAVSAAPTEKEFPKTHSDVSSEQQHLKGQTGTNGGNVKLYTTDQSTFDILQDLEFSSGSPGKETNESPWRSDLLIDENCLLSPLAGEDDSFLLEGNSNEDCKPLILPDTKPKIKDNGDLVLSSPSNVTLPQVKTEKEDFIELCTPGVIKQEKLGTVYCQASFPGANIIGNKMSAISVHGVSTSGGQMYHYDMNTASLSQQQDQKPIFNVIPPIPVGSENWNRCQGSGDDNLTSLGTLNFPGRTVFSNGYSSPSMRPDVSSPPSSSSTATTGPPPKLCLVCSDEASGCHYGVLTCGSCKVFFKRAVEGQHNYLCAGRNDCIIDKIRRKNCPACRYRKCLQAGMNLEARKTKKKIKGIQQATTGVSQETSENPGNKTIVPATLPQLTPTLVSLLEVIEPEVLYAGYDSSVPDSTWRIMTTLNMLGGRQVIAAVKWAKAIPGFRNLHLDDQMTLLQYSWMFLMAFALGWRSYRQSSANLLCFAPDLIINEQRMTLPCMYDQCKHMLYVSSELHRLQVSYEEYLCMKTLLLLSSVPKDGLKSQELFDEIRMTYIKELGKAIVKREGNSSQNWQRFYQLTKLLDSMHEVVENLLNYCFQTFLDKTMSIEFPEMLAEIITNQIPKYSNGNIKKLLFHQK

[5] = biological target: Glucocorticoid receptor (Homo sapiens) (UniProt P04150); assay: GR-EFC Redistribution (AID 451; calls by dose curve; also: potency is read from the fitted curve at half-maximal effect); details: CHO-K1 GR-EFC translocation, beta-gal luminescence, 2 h
Summary of the method: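 Translocation of GR-ED fusion to nuclear EA restores b-gal, read by luminescence after 1 h room-temperature detection. Engineered CHO-K1 biosensor cells, 1,000/well, exposed 2 h at 37 C to titrations up to 46 uM final.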

[6] = biological target: Mitogen-activated protein kinase 10 (Mus musculus) (UniProt Q61831); assay: JNK3 AlphaScreen Assay (AID 530);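 also: kinase came from lysate of stimulated human HepG2 cells; signal reports phosphorylation of biotinylated GST-cJun 1-79 at Ser73 with 10 µM ATP; % is scaled to controls: 0 for no effect and ±100 for the full control effect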
Summary of the method: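 Kinase buffer: 20 mM Tris-HCl pH 7.6, 10 mM MgCl2, 1 mM DTT, 0.1 mM Na3VO4, 0.01% Tween-20; ATP 10 uM. Substrate biotin-GST-cJun(1-79), enzyme from activated HepG2 lysates. Detection by Ser73 phospho-antibody AlphaScreen.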

[7] = biological target: 3',5'-cyclic-AMP phosphodiesterase 4B (Homo sapiens) (UniProt Q07343); assay: qHTS Assay for Inhibitors of PDE-IV (AID 607; active = well fitted activation curve with a large enough effect in the main read-out, with a control signal flat, not every such curve was filed as active; also: % of control where 0% means no effect)
Sequence of 3',5'-cyclic-AMP phosphodiesterase 4B (Homo sapiens) (Q07343 whole entry, looked up): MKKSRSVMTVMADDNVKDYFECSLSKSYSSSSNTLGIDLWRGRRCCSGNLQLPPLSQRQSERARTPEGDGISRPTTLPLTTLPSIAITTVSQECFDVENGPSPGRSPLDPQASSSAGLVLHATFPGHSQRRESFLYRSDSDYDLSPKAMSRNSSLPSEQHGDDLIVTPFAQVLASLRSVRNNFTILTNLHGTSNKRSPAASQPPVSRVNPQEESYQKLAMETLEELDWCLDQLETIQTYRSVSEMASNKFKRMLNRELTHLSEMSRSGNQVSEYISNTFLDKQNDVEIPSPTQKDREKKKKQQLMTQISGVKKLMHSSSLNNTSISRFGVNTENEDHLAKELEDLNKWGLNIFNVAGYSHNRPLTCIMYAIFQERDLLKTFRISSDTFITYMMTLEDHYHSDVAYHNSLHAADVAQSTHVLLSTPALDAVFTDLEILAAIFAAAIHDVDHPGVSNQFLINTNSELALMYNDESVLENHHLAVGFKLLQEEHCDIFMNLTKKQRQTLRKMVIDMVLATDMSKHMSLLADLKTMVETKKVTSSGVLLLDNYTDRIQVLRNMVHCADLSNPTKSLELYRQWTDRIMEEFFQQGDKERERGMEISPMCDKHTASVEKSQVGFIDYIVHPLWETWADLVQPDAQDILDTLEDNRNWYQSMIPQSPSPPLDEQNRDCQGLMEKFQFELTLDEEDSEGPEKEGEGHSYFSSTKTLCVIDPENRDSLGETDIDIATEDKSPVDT
Summary of the method: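 Cell-based read-out of cAMP via a modified cyclic nucleotide-gated channel and membrane potential dye (535/590 nm) in HEK293 cells expressing PDE4 endogenously. Compounds tested up to 22.9 uM final; 100 uM RO 20-1724 reference.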

[8] = qHTS Assay for Lipid Storage Modulators (AID 1519; calls by dose curve); details: Drosophila S3 cells, BODIPY lipid droplet/cell ratio, laser cytometry, cells loaded with oleic acid; for activity change, negative = inhibition: at 25.7 µM (top of the series)
Summary of the method: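 Cells seeded at 5,000 per well were treated with compounds over a concentration series and loaded with oleic acid (400 uM, as added). Lipid droplet fluorescence (488 nm excitation, 500-530 nm channel) was read by laser-scanning cytometry and normalized to 20 uM Triacsin C.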

[9] = biological target: Ubiquitin carboxyl-terminal hydrolase 1 (Homo sapiens) (UniProt O94782); assay: Inhibitors of USP1/UAF1: Pilot qHTS (AID 504865; active = well fitted curve in the direction sought with a large enough effect; an effect the other way counts as inactive or inconclusive;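 also: rhodamine fluorescence freed from ubiquitin-rhodamine substrate followed over time; top concentration of the series differs between compounds; % is scaled to controls: 0 for no effect and ±100 for the full control effect; nearly all actives have a fitted effect of over 35% in size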)
Sequence of Ubiquitin carboxyl-terminal hydrolase 1 (Homo sapiens) (O94782 whole entry, looked up): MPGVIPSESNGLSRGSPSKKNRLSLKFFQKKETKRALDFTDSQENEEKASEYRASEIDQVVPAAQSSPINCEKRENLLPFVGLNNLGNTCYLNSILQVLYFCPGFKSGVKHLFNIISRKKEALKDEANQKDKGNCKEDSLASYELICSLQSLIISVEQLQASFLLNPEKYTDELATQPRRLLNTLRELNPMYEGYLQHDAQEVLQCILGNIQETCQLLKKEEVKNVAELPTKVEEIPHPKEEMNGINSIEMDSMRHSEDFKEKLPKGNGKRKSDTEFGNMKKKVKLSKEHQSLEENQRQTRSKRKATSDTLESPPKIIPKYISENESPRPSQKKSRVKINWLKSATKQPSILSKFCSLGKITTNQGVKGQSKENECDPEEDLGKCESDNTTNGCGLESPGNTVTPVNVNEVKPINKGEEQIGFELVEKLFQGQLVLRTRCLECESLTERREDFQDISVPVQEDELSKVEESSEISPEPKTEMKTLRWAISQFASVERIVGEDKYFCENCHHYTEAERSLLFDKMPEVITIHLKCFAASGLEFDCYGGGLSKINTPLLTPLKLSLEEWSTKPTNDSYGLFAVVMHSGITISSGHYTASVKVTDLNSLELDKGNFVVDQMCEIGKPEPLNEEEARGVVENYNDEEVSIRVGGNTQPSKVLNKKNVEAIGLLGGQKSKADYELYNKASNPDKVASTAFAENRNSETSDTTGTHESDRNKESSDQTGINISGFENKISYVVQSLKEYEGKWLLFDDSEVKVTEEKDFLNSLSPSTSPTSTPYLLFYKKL
Summary of the method: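 Kinetic fluorescence assay: 1nM USP1/UAF1, 15 min compound preincubation, then 150nM Ub-Rho; 480/540 nm.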

[10] = biological target: ATP-dependent 6-phosphofructokinase (Trypanosoma brucei brucei) (UniProt O15648); assay: qHTS Assay to Find Inhibitors of T. brucei phosphofructokinase: hit validation (AID 492961; active = well fitted curve in the direction sought with a large enough effect; an effect the other way counts as inactive or inconclusive)
Sequence of ATP-dependent 6-phosphofructokinase (Trypanosoma brucei brucei) (O15648 whole entry, looked up): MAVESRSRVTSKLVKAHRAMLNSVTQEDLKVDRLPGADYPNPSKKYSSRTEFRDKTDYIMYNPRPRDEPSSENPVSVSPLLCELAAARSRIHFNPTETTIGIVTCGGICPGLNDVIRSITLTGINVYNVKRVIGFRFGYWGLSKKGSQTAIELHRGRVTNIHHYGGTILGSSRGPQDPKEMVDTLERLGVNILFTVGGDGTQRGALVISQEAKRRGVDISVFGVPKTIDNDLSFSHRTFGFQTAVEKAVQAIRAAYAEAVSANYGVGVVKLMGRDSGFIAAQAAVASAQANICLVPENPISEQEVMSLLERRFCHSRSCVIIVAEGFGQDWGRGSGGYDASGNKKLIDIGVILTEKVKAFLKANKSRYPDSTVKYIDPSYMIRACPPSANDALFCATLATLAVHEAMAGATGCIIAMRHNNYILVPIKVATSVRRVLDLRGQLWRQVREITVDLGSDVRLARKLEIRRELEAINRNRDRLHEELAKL
Summary of the method: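 ADP-Glo luminescence read-out of ADP formed by 1.25 nM PFK from 0.1 mM ATP and 0.5 mM F6P (TEA pH 8.0, 45 min, RT). Compounds titrated; activity normalized to no-enzyme and full-enzyme controls.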

[11] = biological target: Luciferin 4-monooxygenase (Photinus pyralis) (UniProt P08659); assay: Biochemical firefly luciferase enzyme assay for NPC (AID 624030; active = well fitted curve in the direction sought with a large enough effect; an effect the other way counts as inactive or inconclusive;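 also: purified P. pyralis luciferase at 10 nM with luciferin and ATP substrate; 0% = DMSO and -100% = full luciferase inhibition by PTC124 control; nearly all actives have a fitted effect of over 70% in size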)
Sequence of Luciferin 4-monooxygenase (Photinus pyralis) (P08659 whole entry, looked up): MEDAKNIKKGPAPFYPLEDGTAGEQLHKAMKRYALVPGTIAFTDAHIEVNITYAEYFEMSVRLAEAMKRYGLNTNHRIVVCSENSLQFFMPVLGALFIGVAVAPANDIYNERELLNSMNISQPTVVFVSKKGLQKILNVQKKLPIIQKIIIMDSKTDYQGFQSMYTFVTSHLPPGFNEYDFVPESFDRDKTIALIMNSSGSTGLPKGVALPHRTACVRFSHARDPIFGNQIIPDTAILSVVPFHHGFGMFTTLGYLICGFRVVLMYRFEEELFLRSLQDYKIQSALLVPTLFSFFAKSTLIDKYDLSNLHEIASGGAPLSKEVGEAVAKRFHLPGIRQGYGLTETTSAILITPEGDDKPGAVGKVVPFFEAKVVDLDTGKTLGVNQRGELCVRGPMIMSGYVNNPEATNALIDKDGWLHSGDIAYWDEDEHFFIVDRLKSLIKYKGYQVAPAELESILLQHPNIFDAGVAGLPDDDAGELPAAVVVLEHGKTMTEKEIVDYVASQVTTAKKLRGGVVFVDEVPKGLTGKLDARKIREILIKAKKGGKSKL
Summary of the method: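 Direct inhibition of firefly luciferase enzyme (10 nM final, 50 mM Tris Acetate) assessed by luminescence within 5 minutes. Percent activity scaled between DMSO and PTC124 positive control, with concentration-effect curves classified by fit quality and response.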

[12] = S16 Schwann cell viability assay (CellTiter-Glo assay) (AID 624031; active = well fitted curve in the direction sought with a large enough effect; an effect the other way counts as inactive or inconclusive;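 also: native untransfected S16 rat Schwann cells; cellular ATP luminescence as a viability measure; plate controls were DMSO-treated cells for no effect and cell-free wells for full effect; nearly all actives have a fitted effect of over 70% in size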)
Summary of the method: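 Rat S16 Schwann cells without reporter constructs received compound or DMSO for 24 h at 37 °C under 5% CO2. Cellular ATP was then quantified by CellTiter-Glo luminescence, with vehicle wells defined as 0% activity and cell-free wells as reference.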

[13] = S16 Schwann cell PMP22 intronic element firefly luciferase assay (AID 624032; active = well fitted curve in the direction sought with a large enough effect; an effect the other way counts as inactive or inconclusive;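 also: plate controls were DMSO for no effect and PTC124 positive control mean for full effect; nearly all actives have a fitted effect of over 30% in size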)
Summary of the method: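 Luciferase reporter of PMP22 intronic-element expression in stably transfected S16 rat Schwann cells, read by ONE-Glo luminescence after 24 h compound exposure at 37 C. Activity scaled between DMSO (0%) and positive-control PTC124; concentration-effect curves quality-classified.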

[14] = qHTS profiling for inhibitors of Plasmodium falciparum proliferation (AID 504749; active = well fitted curve in the direction sought with a large enough effect; an effect the other way counts as inactive or inconclusive;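 also: 0% = DMSO vehicle and full inhibition = artemisinin control; nearly all actives have a fitted effect of over 60% in size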); details: P. falciparum in erythrocytes, SYBR Green DNA, 72 h, at 28.7 µM (top of the series)
Summary of the method: (§1)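 In a 72 h erythrocytic culture (37 C, humidified, 5% CO2) at 2.5% hematocrit and 0.3% starting parasitemia, compounds were tested; SYBR Green I in detergent lysis buffer stained parasite DNA overnight.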

[15] = tested on: 3D7; assay: as above; details: P. falciparum in erythrocytes, SYBR Green DNA, 72 h; series mostly up to 28.7 µM
Summary of the method: as §1

[16] = tested on: CP262; assay: as above; details: P. falciparum in erythrocytes, SYBR Green DNA, 72 h; series mostly up to 28.7 µM
Summary of the method: as §1

[17] = tested on: ECU; assay: as above; details: P. falciparum in erythrocytes, SYBR Green DNA, 72 h; series mostly up to 28.7 µM
Summary of the method: as §1

[18] = tested on: HB3; assay: as above; details: P. falciparum in erythrocytes, SYBR Green DNA, 72 h; series mostly up to 28.7 µM
Summary of the method: as §1

[19] = measured here: cell count channel max response
[20] = measured here: lipid channel max response

C[C@@H]1NCCc2cc(O)c(O)cc21
inactive: outcome [1] | activity change, negative = inhibition ([2]; at 17.2 µM (top of the series)) -2.85% | outcome [3] | Potency [4] > 20.6 µM | Potency [5] > 20.6 µM | outcome [6] | Potency [7] | activity change, negative = inhibition [8] -2.45% | Potency [9]
-9.01%: max response [8, 19]
-11.5%: max response [8, 20]

CC1=C2[C@@H]3OC(=O)[C@@H](C)[C@@H]3CC[C@]2(C)C=CC1=O
-3.78%: max response [8, 20]
inactive: outcome [1] | activity change, negative = inhibition ([2]; at 17.2 µM (top of the series)) -9.62% | outcome [3] | Potency [4] > 20.6 µM | Potency [5] > 20.6 µM | outcome [6] | Potency [7] | activity change, negative = inhibition [8] 0.607% | Potency [10] | Potency [9] | Potency [11] | Potency [12] | Potency [13] | activity, negative = inhibition ([14]; parasite line A) -27% | activity, negative = inhibition ([14]; parasite line B) -4.04% | Potency [15] | Potency [16] | Potency [17] | Potency [18]
-1.82%: max response [8, 19]

NC[C@H](O)c1ccc(O)cc1
inactive: outcome [1] | activity change, negative = inhibition ([2]; at 17.2 µM (top of the series)) 6.46% | activity change, negative = inhibition ([2]; at 38 µM (top of the series)) 10.8% | outcome [3] | Potency [7] | activity change, negative = inhibition [8] -0.0033% | Potency [9]
3.81%: max response [8, 20]
1.62%: max response [8, 19]

Oc1ccc2c3c1O[C@H]1[C@@H](O)CC[C@]4(O)[C@H](C2)N(CC2CCC2)CC[C@@]314
0.408%: max response [8, 20]
inactive: outcome [1] | activity change, negative = inhibition ([2]; at 17.2 µM (top of the series)) -1.63% | outcome [3] | Potency [4] > 20.6 µM | Potency [5] > 20.6 µM | outcome [6] | Potency [7] | activity change, negative = inhibition [8] -2.99% | Potency [9]
3.75%: max response [8, 19]

CC1=CC(=O)C2=C(C)C[C@@H](O)[C@@H]3[C@@H](OC(=O)[C@H]3C)[C@H]12
-12.9%: max response [8, 19]
-12%: max response [8, 20]
inactive: outcome [1] | activity change, negative = inhibition ([2]; at 17.2 µM (top of the series)) -5.22% | outcome [3] | Potency [4] > 20.6 µM | Potency [5] > 20.6 µM | Potency [7] | activity change, negative = inhibition [8] -1.62% | Potency [9]

CN1CCC2=C[C@H](O)[C@@H]3OC(=O)c4cc5c(cc4[C@H]3[C@H]21)OCO5
-1.93%: max response [8, 20]
inactive: outcome [1] | activity change, negative = inhibition ([2]; at 17.2 µM (top of the series)) -12.8% | outcome [3] | Potency [4] > 20.6 µM | Potency [5] > 20.6 µM | outcome [6] | Potency [7] | activity change, negative = inhibition [8] 0.357% | Potency [9]
-2.84%: max response [8, 19]
